Source: PubChem BioAssay
The list is not random: actives were taken first. Their share in the collection is about 3.1%.
Casp6 inh: blocks human caspase-6 cleavage activity; purified caspase-6, Z-VEID-R110 cleavage fluorescence; P55212; inhibition, % at 12.5 µM; 350,000 compounds, 0.53% hits;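 active means mean inhibition across replicates at least about 35%, with every replicate also reaching that limit, limit read from the data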;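 further: 0% = median of neutral control wells and 100% = no fluorescence left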
ERAP1 HTS inh: inhibitors of human ERAP1 aminopeptidase; Q9NZ08; recombinant ERAP1, Leu-AMC fluorescence, 60 min; inhibition, % at 10.7 µM; 340,000 compounds, 0.15% hits;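 active means mean replicate inhibition of at least 30%, or all replicates individually reaching that 30% level; inactive means mean below 30% and not every replicate reaching it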;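 further: 0% = neutral control wells and 100% = L-leucinethiol positive control wells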
SIRT5 block: blocks human SIRT5 desuccinylation of peptide | 330,000 compounds, 1.1% hits | inhibition, % at 15 µM | Purified SirT5, succinyl-peptide AMC, trypsin-coupled fluorescence; in the data active means inhibition above about 15%
FGF22 binding: shifts melting point of recombinant human FGF22; Q9HCT0; activity (Tm shift, normalised), % at 9.99 µM; 340,000 compounds, 1.5% hits; recombinant FGF22 thermal shift, SYPRO orange fluorescence; percent of sucrose octasulfate shift, DMSO zero;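 active means mean Tm shift, scaled 0 neutral to 100 positive control, at about 1.3% or above, every replicate too, limit read from the data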
* marks the source's active call; other numbers are inactive results; / = no result given.

SMILES	Casp6 inh	ERAP1 HTS inh	SIRT5 block	FGF22 binding
Cc1ccc(-n2c(O)c(C=Nc3ccc(S(N)(=O)=O)cc3)c(=O)[nH]c2=O)cc1	1.8	0.2	2.8	43.0*
Fc1ccc(CCNCc2ccc(Br)cc2)cc1	-0.8	0.6	-2.6	43.6*
COC(=O)[C@@H]1[C@@H](CO)[C@@H]2Cn3c(ccc(-c4cccc(OC)c4)c3=O)[C@H]1N2C(=O)c1ccccc1F	-3.1	-2.1	-24.6	-0.1
COc1ccc(N2C(=O)NC(=O)/C(=C\c3ccc([N+](=O)[O-])s3)C2=O)cc1	52.3*	5.6	20.2*	0.5
O=C(Cc1cccnc1)N1CCCCN2[C@H](CO)[C@@H](c3ccc(C#CC4(O)CCCC4)cc3)[C@@H]2C1	-0.4	2.0	0.0	0.1
CSc1ncc(CN2CCCC(C(=O)c3ccccc3SC)C2)cn1 (stereo unspecified)	0.3	3.2	-0.7	0.0
Cn1cc(C(=O)N2CCOCC2)c2ccccc21	-3.1	0.6	-1.2	/
CN(C)[C@@H]1C(=O)C(C(N)=O)=C(O)[C@@]2(O)C(=O)C3=C(O)c4c(O)cccc4[C@@](C)(O)[C@H]3[C@H](O)[C@@H]12	68.8*	2.0	40.9*	0.0
C[N+](C)(C)CC1CCCC(C[N+](C)(C)C)C1=O (stereo unspecified)	-42.7	75.3*	/	-0.2
CSc1ccc(C(=O)C2CCCN(Cc3cnc(SC)nc3)C2)cc1 (stereo unspecified)	2.0	-1.9	0.6	43.9*
COc1cc2c(cc1OC)-c1c3c(cc4c1[C@@H](C2)N(C)CC4)OCO3	48.0*	3.0	-3.4	-0.5
CN(C)[C@@H]1C(=O)C(C(N)=O)=C(O)[C@@]2(O)C(=O)C3=C(O)c4c(O)cccc4[C@@](C)(O)C3C[C@@H]12 (stereo partly specified)	55.1*	2.5	19.9*	-0.4
O=C(Cc1ccccc1)N1CC2(C1)[C@H](c1ccccc1)[C@H](CO)N2Cc1cccc(F)c1	-0.4	-0.6	-0.6	-0.1
O=C1NC(=O)N(CCc2ccc(F)cc2)C(=O)/C1=C/c1ccco1	82.6*	-0.2	4.8	0.2
COC(=O)C[C@H]1CC[C@H]2NC[C@H](O)COC[C@@H]2O1	1.3	-3.0	3.4	-0.1
COc1ccc(CC2c3cc(OC)c(OC)cc3CCN2C)cc1O (stereo unspecified)	5.4	-2.3	2.9	0.2
CC=Cc1ccc2n(c1=O)C[C@H]1[C@H](CO)[C@@H](C(=O)OC)[C@@H]2N1CC1CCCC1 (mixture of isomers)	-0.4	0.0	2.2	/
CCOC(=O)C1C(OC(=O)c2ccccc2)CC2CCC1N2C (stereo unspecified)	4.8	-6.1	/	0.0
CC(C)c1ccc(N2C(=O)NC(=O)/C(=C\C=C\c3ccco3)C2=O)cc1	30.1	3.0	4.6	0.2
Cn1cc(C(=O)NP(=O)(N2CCOCC2)N2CCOCC2)c2ccccc21	3.1	-0.8	2.0	44.1*
CC=Cc1ccc2n(c1=O)C[C@H]1[C@H](CO)[C@@H](C(=O)OC)[C@@H]2N1C(=O)CC (mixture of isomers)	0.5	-3.7	-8.0	0.0
CCN1[C@@H]2c3ccc(-c4ccc(OC)cc4)c(=O)n3C[C@H]1[C@H](CO)[C@H]2C(=O)OC	-0.2	-1.4	-29.8	0.1
CCN(CC)P(c1n(C)cc[n+]1C)N(CC)CC	2.5	102.8*	/	0.2
COc1ccc(CN2C(=O)NC(=O)/C(=C\c3cc(OC)c(OC)c(OC)c3)C2=O)cc1	5.4	-5.5	-1.2	0.0
Cc1ccc(C(O)(C(=O)NNC(=O)CN2CCN(C)CC2)c2ccc(C)cc2)cc1	-3.0	2.1	1.4	44.3*
SMILES	Casp6 inh	ERAP1 HTS inh	SIRT5 block	FGF22 binding
COc1cc2c(cc1O)C[C@H]1NCCc3cc4c(c-2c31)OCO4	16.1	2.5	-6.2	-0.4
CCc1ccc(N2C(=O)NC(=O)/C(=C/c3cccn3CCOc3ccc(C)cc3)C2=O)cc1	9.7	-0.8	-1.4	0.4
COC(=O)[C@H]1[C@H](CO)[C@H]2Cn3c(ccc(/C=C/c4ccccc4)c3=O)[C@@H]1N2C(=O)C1CCC1	0.5	-312.9	-102.0	-0.2
Cc1c(NC(NC(=O)CF)C(Cl)(Cl)Cl)c(=O)n(-c2ccccc2)n1C (stereo unspecified)	-0.4	1.1	0.5	43.2*
N#Cc1cccc(-c2ccc([C@H]3[C@@H](CO)N4CCCCN(C(=O)Cc5cccnc5)C[C@H]34)cc2)c1	2.4	-0.9	-2.0	-0.4
COc1ccccc1N1C(=O)NC(=O)/C(=C/c2ccc([N+](=O)[O-])s2)C1=O	28.2	8.0	18.0*	0.4
COc1cc2c(cc1OC)-c1c(OC)c(OC)cc3c1C(C2)N(C)CC3 (stereo unspecified)	68.5*	4.9	-5.2	-0.4
O=C(N/N=C/c1c(O)n(CCc2ccccc2)c(=O)[nH]c1=O)c1ccccc1O	5.2	/	38.0*	0.6
